This is one part of a sample in which hits are shown more often than they occur.
p53 reactivation: restores transcriptional activity of mutant p53; Potency, µM (top dose mostly 92.2 µM), inactives show at the highest dose activity change, positive = activation, hits mostly activators; 320,000 compounds, 0.063% hits; H1299 p53-A138V BP100-luciferase reporter, luminescence, 24 h; note: % of control where 0% means no effect; nearly all actives have a fitted effect of over 45% in size
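H1299 (p53-null), stable ts p53-A138V + BP100-Luc; 1000 cells/well, Opti-MEM/10% FBS; cpd 4 pt, 1:5; 24 h, 37 deg C, 5% CO2; detection reagent 10 min RT; luminescence.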
a7 integrin act: integrin-mediated muscular dystrophy alleviation activation; alpha7betagal myoblasts, beta-gal FDG fluorescence, 48 h; Potency, µM (top dose mostly 38.3 µM), without a hit: top-dose activation, actives largely listed as activators; 350,000 compounds, 0.064% hits; AID 624291;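 note: 100% = response of the positive control SU9516; nearly all actives have a fitted effect of over 60% in size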
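Alpha7betagal+/- myoblasts (passage 13) were plated 16-24 hr, then exposed to compounds (1:260 dilution of DMSO stock) for 48 hours at 37C. After MPER lysis, β-galactosidase reporter activity was read as FDG fluorescence (ex 480/em 540) after 30 minutes.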
USP2a inh: blocks human ubiquitin-specific protease USP2a; O75604; USP2 core, Ub-CHOP2 coupled fluorogenic reporter, 485/531; Potency, µM (highest dose often 38.3 µM), inactives show top-dose activity change, negative = inhibition, most hits filed as inhibitors; 330,000 compounds, 0.01% hits;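 note: plate controls were DMSO wells for no effect and full inhibition by NEM control for full effect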
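Deubiquitinase activity read as fluorescence (485/531 nm) after Ub-CHOP2 cleavage activates the enterokinase reporter on its substrate; USP2 core 10nM, Ub-CHOP2 and substrate 25nM each, 30min compound preincubation then 60min RT; data normalized to NEM, curves fitted.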
Eya2 inh: Eya2 (human) phosphatase inhibition; recombinant Eya2, OMFP fluorescence dephosphorylation (OMFP is methylfluorescein phosphate); Potency, µM (highest dose often 76.9 µM), inactives show at the top dose activity, negative = inhibition, usual class: inhibitors; 330,000 compounds, 0.006% hits; AID 488837; note: % is set by controls: 0 for no effect and ±100 for the full control effect
Target sequence (O00167 whole entry, looked up): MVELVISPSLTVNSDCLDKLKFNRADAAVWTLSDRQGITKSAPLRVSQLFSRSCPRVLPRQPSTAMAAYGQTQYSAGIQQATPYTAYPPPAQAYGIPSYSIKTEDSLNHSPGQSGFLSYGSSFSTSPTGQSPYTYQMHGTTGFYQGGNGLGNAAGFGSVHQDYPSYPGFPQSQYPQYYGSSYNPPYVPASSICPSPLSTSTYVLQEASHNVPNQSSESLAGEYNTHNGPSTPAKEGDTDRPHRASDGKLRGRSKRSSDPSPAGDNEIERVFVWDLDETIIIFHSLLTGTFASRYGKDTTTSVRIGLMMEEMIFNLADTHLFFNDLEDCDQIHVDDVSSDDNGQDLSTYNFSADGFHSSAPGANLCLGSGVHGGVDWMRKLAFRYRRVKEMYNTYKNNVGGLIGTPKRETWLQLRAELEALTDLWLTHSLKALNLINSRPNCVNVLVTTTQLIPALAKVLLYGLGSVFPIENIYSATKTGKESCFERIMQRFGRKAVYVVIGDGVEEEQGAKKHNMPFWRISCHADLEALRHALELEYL
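Eya2 (0.2 uM) preincubated 10 min at ambient with compound, then OMFP substrate added at 50 uM; 10 min reaction in 50 mM HEPES pH 7.5, 50 mM NaCl, 5 uM MgCl2, 0.05% BSA, 1 mM DTT. Fluorescence read at Ex 485/Em 525 nm.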
Mm-Cpn inhibitor: inhibitors of Methanococcus maripaludis chaperonin TRiC (MmCpn); purified Mm-Cpn ATPase, ADP Transcreener TR-FRET; Potency, µM (titrated, usually from 76.9 µM), for inactives: at the highest dose activity, negative = inhibition, usual class: inhibitors; 330,000 compounds, 0.031% hits; note: % is set by controls: 0 for no effect and ±100 for the full control effect; nearly all actives have a fitted effect of over 80% in size
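TR-FRET (320 nm excitation; 590 and 665 nm emission) reports ADP made from 10 uM ATP by 25 nM enzyme; compounds were preincubated 10 min, reaction run 30 min, both at 37°C.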
ClpP mod: qHTS Assay for Activators of ClpP. purified B. subtilis ClpP, FRET peptide cleavage, 20 min. Potency, µM (top dose mostly 57.5 µM), for the others: at the top dose activity change, negative = active. 340,000 compounds, 1.9% hits; active = well fitted falling curve with a large enough effect; inconclusive = small, poorly fitted or top-dose-only effect; inactive = no such curve, though single readings can be large or run the other way; note: the source files actives as falling curves though it sought activators and does not explain the sign; nearly all actives have a fitted effect of over 65% in size
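ClpP 10 microg/mL final, pH 8 Tris/KCl buffer with BSA, glycerol, Tween-20; compound pinned in; FRET-FV substrate; RT 20 min; Ex320/Em430; ΔFRET vs ADEP 5.8 microM, DMSO, no enzyme.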
Starred values were filed as active, the others as inactive; ? = inconclusive; . = not tested or not shown. Unless noted, calls come from the whole dose curve; as a rule, active = well fitted curve in the direction sought with a large enough effect; inconclusive = small, poorly fitted or top-dose-only effect, or another doubt; inactive = no such curve, though single readings can be large; an effect the other way counts as inactive or inconclusive. Potency is the fitted concentration of half-maximal effect.

SMILES	p53 reactivation	a7 integrin act	USP2a inh	Eya2 inh	Mm-Cpn inhibitor	ClpP mod
COc1cc(CN2CCN(CCc3ccccc3)C(CCO)C2)cc(OC)c1 (centres undefined)	5%	-2%	1%	-2%	0%	32µM*
Cc1ccc(-c2cc(-c3ccccc3)nc(Cl)n2)cc1	15%	16%	-1%	27%	-1%	28µM*
O=C(NCc1ccccc1Cl)c1ccc(S(=O)(=O)Nc2cccc(C(F)(F)F)c2)cc1	3%	13%	-2%	-11%	1%	20µM*
COc1ccc(-c2cc3nc4n(c(=O)c3s2)CCCCC4)cc1	12%	9%	1%	-1%	-2%	.
CCCN1CCN(C(c2cc3cc(OCC)ccc3[nH]c2=O)c2nnnn2C2CCCCC2)CC1 (centres undefined)	6%	0%	2%	-12%	2%	28µM*
CCC(=O)NC(c1cccc([N+](=O)[O-])c1)c1c(OC(C)=O)ccc2ccccc12 (centres undefined)	-11%	-15%	2%	-1%	4%	28µM*
COc1cc2sc(-c3ccccc3OC)c(-c3ccc(OCCN4CCCCC4)cc3)c2cc1OC	-6%	-38%	3%	3%	-26%	?
CCOc1nc(-c2ccccc2)ccc1-c1noc(COC)n1	-8%	-22%	-1%	-6%	1%	35µM*
CCc1nc(N2CCN(C(=O)c3ccco3)CC2)c(C#N)c2c1COC(C)(C)C2	-5%	?	-13%	?	-1%	3%
CCOc1ccc2[nH]c(=O)c(CN(CCO)C(=O)CC)cc2c1	1%	7%	-6%	0%	0%	28µM*
CCOc1ccc(S(=O)(=O)Nc2ccccn2)c2ccccc12	-3%	11%	0%	-9%	-2%	35µM*
Cc1ccc(OCc2ccc(-c3nc(C#N)c(N4CCC(C)CC4)o3)o2)cc1	.	.	.	.	.	4%
COc1cc(C(=O)N/N=C/c2ccc3c(c2)c2ccccc2n3C)ccc1O	-2%	25%	1%	-1%	-8%	28µM*
Cc1cc(=O)oc2cc(Oc3ncccc3[N+](=O)[O-])ccc12	1%	63%	1%	-6%	-3%	-1%
COc1ccccc1-c1sc2ccccc2c1-c1ccc(O)cc1	-1%	-9%	1%	7%	?	20µM*
O=C(Nc1cccc(Cl)c1)Nc1nc(-c2ccccc2)cs1	6%	-12%	-5%	-7%	0%	0%
O=C(Nc1cccn(Cc2ccc(F)cc2)c1=O)NC1CCCCC1	0%	-23%	-1%	-2%	-2%	18µM*
Cc1cc(NC(=O)COC(=O)c2n[nH]c3ccccc23)no1	-2%	26%	0%	-5%	-1%	11µM*
COc1ccc2c(c1)C=C/C2=C/c1ccc(N(C)C)cc1	.	.	.	.	.	-1%
c1ccc(-c2ccc3ccccc3n2)cc1	.	11%	.	.	.	0%
C=CCOC(=O)C1=C(C)NC(C)=C(C(=O)OCC=C)C1c1ccc(O)cc1	-8%	40%	0%	10%	-2%	22µM*
CC(C)CC(=O)Nc1ccc(C(=O)NN2C(=O)c3ccccc3C2=O)cc1	-1%	1%	0%	4%	-4%	32µM*
O=C(c1ccc2c(=O)n(CC3CCCO3)c(=S)[nH]c2c1)N1CCN(C(=O)c2ccco2)CC1 (centres undefined)	.	.	.	.	.	4%
COc1ccc(S(=O)(=O)c2cn(C)c3cc(N4CCOCC4)c(F)cc3c2=O)cc1	.	.	.	.	.	-22%
CN(C)c1oc(-c2ccc(OCc3ccccc3)cc2)nc1C#N	?	18%	-1%	-13%	-28%	13µM*
SMILES	p53 reactivation	a7 integrin act	USP2a inh	Eya2 inh	Mm-Cpn inhibitor	ClpP mod
Cc1cccc(OCc2ccc(-c3nc(C#N)c(N4CCC(C(N)=O)CC4)o3)o2)c1	.	.	.	.	.	4%
CC(C)Cn1c(=O)c2ccccc2n2c(CCC(=O)NC(C)c3ccccc3)nnc12 (centres undefined)	.	.	.	.	.	-6%
Cc1cccn2c(=O)nc(SCC(=O)N3CC(C)OC(C)C3)nc12 (centres undefined)	-3%	21%	-2%	-27%	1%	32µM*
Cc1cc(C)nc(Sc2ncnc3sc4c(c23)CCC4)n1	-3%	-42%	5%	-3%	-1%	13µM*
O=[N+]([O-])c1ccc(-c2cc3ccccc3[nH]2)cc1	.	.	.	.	.	1%
O=C(NCc1ccccn1)c1nn(-c2ccccc2Cl)nc1CO	.	.	.	.	.	-1%
Cc1ccc(C)c(N2CCN(C(=O)CN3C(=O)COc4ccc(S(=O)(=O)N5CCOCC5)cc43)CC2)c1	.	.	.	.	.	1%
CCN(CC)c1nc(NC2CCN(C)CC2)c2cc(OC)c(OC)cc2n1	.	.	.	.	.	4%
O=C(NC1CCCCC1)N(CCN1CCOCC1)Cc1cc2cc3c(cc2[nH]c1=O)OCCO3	-3%	13%	1%	11%	0%	35µM*
CC(=O)Nc1ccc(N(C(=O)c2cnccn2)C(C(=O)NC2CCCCC2)c2ccc(F)cc2)cc1 (centres undefined)	6%	11µM*	-1%	1%	2%	.
COc1ccc(NC(=O)CC2C(=O)N(c3ccc(F)cc3)C(=O)N2Cc2ccc3c(c2)OCO3)cc1 (centres undefined)	.	.	.	.	.	-1%
CCc1nc2oc(C(=O)c3ccccc3)c(N)c2c2c1COC(C)(C)C2	3%	1%	-1%	-2%	0%	-5%
C[N+]1(CC(=O)c2ccc(Cl)cc2)CCOCC1	.	.	.	.	.	0%

Screening results as filed in PubChem BioAssay.
